hgDAF-12 ag: activates the H. glycines DAF-12 receptor ligand-binding domain | HEK293 GAL4-hgDAF12 UAS-luciferase reporter, agonist luminescence; normalized to butyrate control | activation, % at 6.8 µM | actives 1.8% (n = 370,000) | AID 687014;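 active means activation above a cutoff set at the mean of all screened compounds plus 3 SD, cut at about 10% in these data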
DAX1 inh-1: inhibitors of DAX1 repression of SF-1 activated StAR promoter; HEK293T StAR-luciferase reporter, SF-1/DAX-1 repression relief; inhibition, % at 6.8 µM; actives 1.1% (n = 370,000); AID 652010;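 active means inhibition above the mean over all tested compounds plus 3 SD, cut at about 3.6% in these data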;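 further: higher inhibition means more luminescence from relief of DAX-1 repression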
hcDAF12 agonist: activates DAF-12 receptor from parasite H. contortus; activation, % at 6.8 µM; actives 1.4% (n = 370,000); HEK293 hcDAF-12 lit1-tk-luc reporter, luminescence; 0% DMSO, 100% Δ7-dafachronic acid;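 active means activation above the mean of all tested compounds plus 3 SD, cut at about 5.5% in these data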
AHR activator: human AHR activation; P35869; AHR-responsive luciferase reporter cells, luminescence; activation, % at 5 µM; actives 2.5% (n = 320,000); in the data active means activation above about 47%
Target sequence (P35869 whole entry, looked up): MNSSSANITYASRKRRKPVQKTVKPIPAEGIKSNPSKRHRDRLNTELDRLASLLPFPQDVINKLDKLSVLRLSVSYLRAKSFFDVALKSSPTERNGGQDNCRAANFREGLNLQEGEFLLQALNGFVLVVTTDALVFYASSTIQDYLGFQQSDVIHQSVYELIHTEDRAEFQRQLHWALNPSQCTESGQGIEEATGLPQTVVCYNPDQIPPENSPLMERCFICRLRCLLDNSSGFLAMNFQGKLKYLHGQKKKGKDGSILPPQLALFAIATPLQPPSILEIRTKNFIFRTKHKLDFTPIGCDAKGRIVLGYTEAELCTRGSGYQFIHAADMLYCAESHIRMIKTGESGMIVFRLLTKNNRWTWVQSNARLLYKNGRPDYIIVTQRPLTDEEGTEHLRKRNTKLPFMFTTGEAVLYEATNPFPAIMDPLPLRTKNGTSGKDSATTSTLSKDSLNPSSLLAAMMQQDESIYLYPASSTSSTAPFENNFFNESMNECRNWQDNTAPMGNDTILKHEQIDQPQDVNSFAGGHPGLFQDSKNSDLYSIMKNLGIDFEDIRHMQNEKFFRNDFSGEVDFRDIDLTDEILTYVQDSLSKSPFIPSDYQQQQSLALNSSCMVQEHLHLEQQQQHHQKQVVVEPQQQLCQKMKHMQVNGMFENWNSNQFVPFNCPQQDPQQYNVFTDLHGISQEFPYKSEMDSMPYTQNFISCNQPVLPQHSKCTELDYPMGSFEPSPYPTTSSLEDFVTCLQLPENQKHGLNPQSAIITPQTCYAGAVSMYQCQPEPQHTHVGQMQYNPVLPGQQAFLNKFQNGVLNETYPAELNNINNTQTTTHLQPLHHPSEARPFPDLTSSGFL
DAX1 inh-2: inhibitors of human orphan nuclear receptor DAX1 (NR0B1) | HEK293 Gal4-DAX1 luciferase reporter, luminescence | actives 0.99% (n = 340,000) | inhibition, % at 6.75 µM | AID 504766;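 active means inhibition above the mean over all tested compounds plus 3 SD, cut at about 4.2% in these data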;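 further: inhibition shows as a rise in luminescence from relieved DAX1 repression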
ssDAF-12 act: activates DAF-12 receptor from parasite S. stercoralis | HEK293 ssDAF-12/GRIP1 lit1-tk-luc reporter, luminescence; % of 3 µM dafachronic acid response | activation, % at 6.8 µM | actives 1% (n = 370,000) | AID 652126;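 active means activation above the mean over all tested compounds plus 3 SD, cut at about 0.9% in these data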
LXR ag: counter-screen for hcDAF-12 agonists: agonists of human LXR-beta | activation, % at 6.8 µM | shares compounds with hcDAF12 agonist | HEK293 Gal4-LXR tk-luc reporter, luminescence, 24 h; normalized: DMSO 0%, positive control 100% | 3,400 tested, under 10 active;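 active means mean percent activation of the reporter above a cutoff set as the average over tested compounds plus their standard deviation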
hcDAF12 ag: hcDAF-12 agonism, confirmation assay | shares compounds with hcDAF12 agonist | HEK293 hcDAF-12 lit1-tk-luc reporter, luminescence; % of Δ7-dafachronic acid response | activation, % at 6.8 µM | actives 61% (n = 3,400);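 active means mean activation across triplicate tests above the threshold derived from the earlier primary screen, cut at about 5.5% in these data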
A number is an active result; n = inactive; x = not tested or not shown. Most compounds without a hit are left out; they make up all but 5.7% or so of the library.

SMILES | hgDAF-12 ag | DAX1 inh-1 | hcDAF12 agonist | AHR activator | DAX1 inh-2 | ssDAF-12 act | LXR ag | hcDAF12 ag
CCc1ccc2nc(NC(=O)CCCc3cccs3)sc2c1 | n | n | n | n | n | n | x | x
CCc1ccc(NC(=O)c2cc(-c3ccc(OC)cc3)on2)cc1 | n | n | n | n | n | n | x | x
FC(F)(F)c1nc2cc3nc4ccccc4[nH]c3cc2n1 | n | n | 7.6 | 55 | n | n | n | n
N#CC1=C(N)Oc2c(ccc3ccccc23)C1c1ccsc1 (stereo not given) | 11.8 | n | 7.1 | 59.5 | n | 0.9 | n | n
O=C(/C=C/c1c[nH]c2ccccc12)c1cccc2ccccc12 | n | n | 11.3 | 67.7 | n | n | n | n
Cc1ccc(C(=O)Nc2cccc3cccnc23)cc1Br | n | n | 6.9 | n | x | n | n | 7.8
CCOc1ccc(-c2nc(CN(Cc3ccccc3)C[C@@H]3CCC(=O)N3)c(C)o2)cc1 | n | n | n | n | n | n | x | x
O/N=C/c1ccccc1OCc1ccccc1F | n | n | n | n | n | n | x | x
CCC1CCC(NC(=O)Nc2cccc(OC)c2)CC1 (stereo not given) | 18.7 | n | 12.3 | n | n | n | n | 6.2
COc1ccc(C(=O)n2nc(C)cc2Nc2ccccc2)cc1 | n | n | 8.7 | n | n | 1.4 | n | 9.6
C(=N\NC1=Nc2cccc3cccc1c23)/c1ccccn1 | n | n | 8.6 | x | 5.3 | n | n | 10
Cc1cc2c(SCC(=O)NCC3CCCO3)ncnc2s1 (stereo not given) | n | n | n | x | n | n | x | x
O=C(CSc1nnc(SCc2cccc3ccccc23)s1)Nc1ccc(Oc2ccccc2)cc1 | n | n | n | x | x | n | x | x
COc1ccc(/C=C/c2onc(C)c2S(=O)(=O)N2CCC(C(=O)N3CCCCCC3)CC2)cc1 | n | n | n | n | n | n | x | x
Cc1c(Cl)cccc1NC(=O)c1ccco1 | n | n | n | n | n | n | x | x
C=CCN1CCN(C(=O)c2oc3ccccc3c2C)CC1 | n | n | 7.5 | n | n | n | n | n
O=C(N/N=C/c1cc2c(cc1Cl)OCO2)c1ccccn1 | n | n | n | n | n | n | x | x
Cc1cc(C)cc(NS(=O)(=O)c2ccc3[nH]cc(C(=O)N4CCc5ccccc54)c(=O)c3c2)c1 | n | n | n | n | n | n | x | x
CCOC(=O)c1c(Nc2ccccc2)sc(/C=C2\C=Nc3ccccc32)c1O | x | x | x | n | n | x | x | x
Cc1cc(C)c2c(N)c3cccc(C)c3nc2n1 | n | n | 10 | 69 | n | 1.7 | n | 31
CC(C)(C)C(O)(CC#CCN1CCCC1)c1ccccc1 (stereo not given) | n | n | n | n | n | n | x | x
CCOc1ccccc1C(=O)NCC(=O)Nc1ccc(-c2ccccc2)cc1 | n | n | 6.6 | n | n | n | n | n
CCCC(=O)Nc1c2c(nn1-c1cccc(C)c1C)CS(=O)(=O)C2 | n | n | 8.1 | n | n | n | n | n
COCc1ccc(CN2CCC(n3nccc3NC(=O)CCOc3ccccc3)CC2)o1 | n | n | n | n | n | n | x | x
CCCCCNC(=O)C(c1ccncc1)n1c(=O)c(-c2cc3ccccc3[nH]2)nc2ccccc21 (stereo not given) | n | 4.3 | 9.2 | x | x | 0.9 | n | 9.9
SMILES | hgDAF-12 ag | DAX1 inh-1 | hcDAF12 agonist | AHR activator | DAX1 inh-2 | ssDAF-12 act | LXR ag | hcDAF12 ag
C(=C\c1ccco1)/c1nc2ccccc2[nH]1 | n | n | 7.3 | n | n | n | n | 9.4
CCOC(=O)C1=C(C)NC2=C(C(=O)CCC2)C1c1coc2ccccc2c1=O (stereo not given) | n | n | 6.8 | n | n | n | n | n
c1ccc(-c2cnc(CSc3nnc4ccccn34)o2)cc1 | 11.9 | n | 8.5 | n | n | n | n | 5.8
Cc1ccc(NC(=O)CSCc2cc(=O)n3cc(C)sc3n2)cc1 | n | n | n | n | n | n | x | x
CCCc1nc2oc3ccccc3c(=O)c2c(=O)n1-c1ccccc1 | n | n | 9.5 | 100.5 | x | 1.2 | n | 8.0
O=C(Cn1cnc2ccccc2c1=O)N1CCCCC1 | n | n | n | x | x | n | x | x
O=C(/C=C/Nc1ccccc1C(=O)O)c1cccs1 | n | n | 8.4 | n | n | n | n | n
CN(C)c1ccc(CNn2cnnc2SCc2ccc(F)cc2)cc1 | n | n | n | n | n | n | x | x
Cc1ccc(-n2c(C)cc(/C=C3\SC(=O)NC3=O)c2C)cc1 | n | n | n | n | n | n | x | x
O=C(CSc1nc2ccccc2s1)Nc1cc(S(=O)(=O)N2CCOCC2)ccc1O | n | n | 9.7 | n | n | n | n | n
COc1ccc(NC(=O)c2sc(=O)n(Cc3ccc4ccccc4c3)c2C)cc1OC | n | n | n | x | x | n | x | x
COc1ccc(Cl)cc1C(=O)O/N=C(\N)c1ccccn1 | n | n | 7.1 | n | n | n | n | n
CCN(CC)S(=O)(=O)c1ccc2c(c1)N(CC(=O)Nc1ccc(NC(C)=O)cc1)C(=O)CO2 | n | n | 6.8 | n | n | n | n | n
CCOc1ccc(NC(=O)NC(=O)N(C)S(=O)(=O)c2ccc(C)cc2)cc1 | n | n | n | n | n | n | x | x
OCC1CCCN(C(=S)Nc2ccc(OC(F)F)cc2)C1 (stereo not given) | n | n | 10.7 | n | n | n | n | n
CCOc1cc(/C=N\NC(=O)c2c(C)nc3ccccn23)ccc1O | n | n | 8.0 | n | n | n | n | n
CCCCc1ccc(Nc2nc(CCC)cc(=O)[nH]2)cc1 | n | n | n | n | n | n | x | x
CCCNC(=O)Cn1cnc([N+](=O)[O-])n1 | n | n | n | n | n | n | x | x
Cc1cccn2c(=O)nc(SCC(=O)c3ccccc3)nc12 | n | n | n | n | n | n | x | x
O=C(Cc1ccccc1)NCCc1c[nH]c2ccccc12 | n | n | n | n | n | n | x | x
COc1ccc(-c2cc(-c3cc(C)ccc3O)[nH]n2)cc1 | n | n | 7.6 | n | n | 1.2 | n | n
Cc1cc(C)nc(NC(=O)/C=C/c2ccccc2Cl)n1 | n | n | n | n | n | n | x | x
CCCCNC(=S)N(CCO)Cc1cc2cc3c(cc2[nH]c1=O)OCCO3 | n | n | 7.2 | n | n | n | n | n
O=C(NCCc1c[nH]c2ccccc12)OCc1cn(Cc2cccc(C(F)(F)F)c2)nn1 | n | n | n | x | x | n | x | x
O=C(Nc1nccs1)c1cnc2sccn2c1=O | n | n | 8.5 | x | n | 1.5 | n | 7.6
O=C(O)Cc1sc(Nc2cccc3ccccc23)nc1-c1ccc(Cl)cc1 | n | n | 6.7 | 56 | n | n | n | n
Cc1nc2cc(NCc3ccccc3O)ccc2n1Cc1ccccc1 | n | n | n | n | n | n | x | x

Assay outcomes deposited in PubChem BioAssay by The Scripps Research Institute Molecular Screening Center.
